Only some compounds are listed: those with a hit (about 4.3% of all), similar ones and a draw of the others.
sPLA2-III inh = Inhibits HGIII-sPLA2 liposome hydrolysis, primary screen. Q9NZ20. QFRET BODIPY PC-A2 liposome hydrolysis, fluorescence. inhibition, % at 12.2 µM. hit rate 0.56% among 370,000. AID 743126;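 active means inhibition above mean plus 3 SD of compounds lying within the high and low control bounds, cut at about 19% in these data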;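 further: 0% = median of test compound wells and 100% = no enzyme DMSO wells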
NR3A LBD binder = NR3A (human) ligand-binding domain modulation; hit rate 2.5% among 340,000; Tm shift relative to glycine control, % at 25 µM; AID 1259313; NR3A LBD differential scanning fluorimetry, Tm shift; 0% = protein alone, 100% = glycine-bound protein;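 active means melting temperature shift of at least 10% of the positive control shift, at one fixed dose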
FAS TE block = blocks the thioesterase domain of human fatty acid synthase. recombinant FAS-TE, OMFH fluorogenic substrate, fluorescence endpoint. inhibition, % at 15 µM. hit rate 0.67% among 360,000;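 active means compounds whose normalised, plate-corrected inhibition of enzyme fluorescence in the single-dose primary screen is 50% or more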;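 further: 0% = DMSO with enzyme and 100% = substrate without enzyme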
ADAM17 inh = inhibits human ADAM17; P78536; recombinant ADAM17, EDANS/DABCYL FRET peptide cleavage; inhibition, % at 6.95 µM; hit rate 0.83% among 370,000; AID 720648;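 active means inhibition above the mean of compounds lying between control limits plus 3 SD, set per campaign, cut at about 8.5% in these data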;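 further: 0% = DMSO-only wells as the low control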
ADAM10 inh = inhibits human ADAM10 | recombinant ADAM10, EDANS/DABCYL FRET peptide cleavage, 3 h | O14672 | hit rate 0.62% among 370,000 | inhibition, % at 7 µM | AID 720582;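 active means inhibition above a per-campaign cutoff equal to the mean of compounds falling between control-based bounds plus 3 SD, cut at about 20% in these data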;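 further: 0% = DMSO wells while the 100% control is not disclosed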
FAS-TE inh conf = confirmation of human fatty acid synthase thioesterase inhibitors; shares compounds with FAS TE block; recombinant FAS-TE, OMFH fluorogenic substrate, fluorescence; inhibition, % at 15 µM; hit rate 45% among 2,300; AID 624325;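 active means compounds inhibiting the enzyme by at least 50% at 15 µM in any one of the replicates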;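 further: 0% = enzyme with DMSO only and 100% = wells lacking enzyme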
* marks the source's active call; other numbers are inactive results; . = not tested or not shown.

SMILES	sPLA2-III inh	NR3A LBD binder	FAS TE block	ADAM17 inh	ADAM10 inh	FAS-TE inh conf
O=S(=O)(Nc1ccc(-c2csc(-c3ccccc3)n2)cc1)c1ccccc1	-50.6	20.4*	58.7*	5.0	13.4	43.6*
COc1ccc(S[C@]2(C(=O)N(C)C)CC(=O)N(C(=O)/C=C/c3ccccc3)[C@@H]2c2ccc(OC)cc2)cc1	-6.1	.	.	-0.5	3.5	.
CCOC(=O)COc1ccc(Br)cc1/C=C/c1[nH]c(=O)[nH]c(=O)c1[N+](=O)[O-]	-25.8	161.1*	5.2	-2.6	-0.5	.
COc1cc2sc(-c3ccc(S(C)(=O)=O)cc3)c(-c3ccc4c(c3)OCO4)c2cc1OC	4.7	-1.4	80.5*	-17.9	-87.1	27.9
CC(C)(C)c1nc2scc(-c3cccs3)c2c(=O)o1	4.5	2.6	58.3*	-4.2	-6.1	55.7*
O=C(O)c1ccc(CSc2nnc(-c3ccccc3)n2-c2ccccc2)cc1	-0.8	-0.9	-5.6	-7.1	-4.6	.
CCOC(=O)c1c(-c2ccccc2)csc1NC(=O)/C(C#N)=C/c1ccc(OC)c(OC)c1	-3.7	-1.5	-1.2	0.5	-4.7	.
COc1ccccc1NS(=O)(=O)c1cc(NC(=O)c2sccc2C)ccc1N1CCCC1	-10.7	-0.9	58.4*	7.4	15.8	3.3
CCN(CC)S(=O)(=O)c1ccc(N2CCOCC2)c(NC(=O)C(=O)c2c(-c3ccccc3)cc3ccccn23)c1	3.4	1.1	54.0*	-0.1	3.1	33.7
CCN(Cc1ccncc1)Cc1ccc(OC)c(OC)c1	-16.8	2.4	-4.5	-1.0	0.3	.
CCOC(=O)N1CCN(C(=O)C[C@H]2C[C@@]3(C(=O)OC)C(=C[C@H](C4CCCC4)O[C@@H]3C)N(CCC3=CCCCC3)C2=O)CC1	-7.7	.	.	1.5	4.6	.
O=C(NC1CCCCN(Cc2cccc(Cl)c2)C1=O)c1cccc(C(F)(F)F)c1 (configuration not stated)	-0.6	.	.	3.2	6.6	.
Cc1ccc(S(=O)(=O)N2C=C(c3ccccc3)c3ccccc3-c3ccccc32)cc1	-0.3	.	.	-0.2	2.9	.
COc1ccc(Nc2nc(-c3cccc([N+](=O)[O-])c3)nc3ccccc23)cc1	-1.1	46.2*	38.9	-1.0	0.6	.
COc1ccc(/C(C)=N\NC(=O)c2ccco2)cc1	7.9	.	.	-3.1	-2.6	.
COc1cc(NC(=O)C2CCCN(S(=O)(=O)c3ccccc3)C2)cc(OC)c1 (configuration not stated)	-16.9	.	.	3.2	-0.8	.
O=C(O)c1cccc(NC(=S)NC(NC(=O)c2ccco2)C(Cl)(Cl)Cl)c1 (configuration not stated)	-5.7	2.2	-2.4	-2.5	-13.1	.
CCOC1=C2CN(S(=O)(=O)c3ccc(C)cc3)[C@H](c3ccccc3)C[C@H]2n2c(=O)n(-c3ccccc3)c(=O)n2C1	-4.6	.	69.9*	0.1	1.5	14.0
C[C@@H]1/C=C/CC(=O)N[C@H](c2cccc(Br)c2)[C@H](C)/C=C/CC(=O)N[C@@H]1c1cccc(Br)c1	-4.8	.	.	3.1	4.1	.
COc1ccc(Br)cc1/C=C/C(=O)Nc1ccc2ccccc2c1	-10.6	15.3*	27.4	6.6	3.4	.
CC1CCc2c(sc(/N=C/c3ccco3)c2C(N)=O)C1 (configuration not stated)	0.4	-1.0	-1.2	-7.4	-12.9	.
Cc1cc(C(=O)COC(=O)c2ccc(N)c([N+](=O)[O-])c2)c(C)n1-c1ccc2c(c1)OCO2	-2.8	-2.5	63.1*	1.6	7.6	5.8
COc1ccc2sc(-c3ccc(S(C)(=O)=O)cc3)c(-c3ccc4c(c3)OCCO4)c2c1	-4.2	-0.6	57.4*	-41.5	-149.5	22.3
C[C@H](N)C(=O)NC[C@H]1O[C@@H](n2cnc3c(N)ncnc32)[C@H](O)[C@@H]1O	9.0	3.1	-5.6	1.4	-2.4	.
COc1cc([N+](=O)[O-])cc(/C=N/NC(=O)c2cccnc2)c1O	-1.3	-0.9	61.9*	0.5	-254.6	74.4*
SMILES	sPLA2-III inh	NR3A LBD binder	FAS TE block	ADAM17 inh	ADAM10 inh	FAS-TE inh conf
CC(C)(C)S(=O)(=O)N1C[C@H]2CC(=O)C(CCO)=C2[C@@H]1CCO	1.9	.	.	0.5	2.7	.
O=C(O)COc1ccccc1C=NNc1ccc([N+](=O)[O-])cc1S(=O)(=O)Nc1ccc(Cl)cc1	-59.5	24.4*	50.1*	-6.7	-7.7	61.9*
O=C(Nc1nc(-c2ccccc2)c(C(=O)c2ccccc2)s1)c1ccc(S(=O)(=O)N2CCCC2)cc1	9.8	14.4*	82.6*	0.0	-7.1	21.8
O=C(CSc1nnc(-c2c[nH]c3ccccc23)o1)N1c2ccccc2CCc2ccccc21	-14.1	5.2	55.3*	0.5	4.6	11.1
Cc1nc2ccc([N+](=O)[O-])cc2c(=O)n1Cc1ccc(Cl)cc1	3.3	0.3	82.8*	-2.0	-5.7	84.8*
Cc1nc(N)sc1C(=O)N/N=C/c1ccccc1[N+](=O)[O-]	-3.9	.	-4.9	3.0	1.5	.
O=C(NCc1ccco1)C12CN(Cc3ccccc3)CC1C(c1cccc([N+](=O)[O-])c1)=NO2 (configuration not stated)	-3.6	-1.9	53.9*	-1.8	10.7	46.6
COc1cccc(Cn2cc(COC(=O)N3CCCC3)nn2)c1	11.8	.	.	-6.0	-11.9	.
CCOC(=O)[C@@]12CCCC3=C1N(CCC3)C(=O)[C@H]2CC(=O)NCc1ccc(C)o1	-3.9	.	.	-1.3	-2.1	.
CCOC(=O)[C@@]12CCCC3=C1N(CCC3)C(=O)[C@H]2CC(=O)NCc1ccc(OC)c(OC)c1	-2.8	.	.	-0.3	4.6	.
Cc1nc2ccc(S(=O)(=O)NCC(=O)NCc3ccccc3C)cc2s1	-6.3	.	.	0.2	-0.2	.
O=C(c1ccco1)N1CCC(Oc2cccnc2)CC1	0.0	.	.	-1.7	1.0	.
CCOC(=O)CC(NC(=O)c1cc2ccccc2oc1=O)c1cccc([N+](=O)[O-])c1 (configuration not stated)	-3.7	-5.8	50.4*	-3.0	-1.8	55.3*
Cc1ccc2[nH]c(=O)c(NC(N)=S)nc2c1	14.6	11.1*	-6.7	1.8	9.4	.
CNC(=O)c1nc(C)c(C2(C)CC(c3ccccc3)=NO2)s1 (configuration not stated)	3.9	-4.7	-8.4	0.1	3.4	.
CNc1ccccc1/C(O)=C(\C#N)C(=O)NCc1cccs1	-4.3	.	.	-1.0	2.0	.
COc1cc(C(=O)N/N=C/c2coc3ccc(Cl)cc3c2=O)ccc1O	3.1	-0.8	58.7*	-0.7	-4.4	65.6*
COC(=O)C1=C(C)N(Cc2ccc(C(F)(F)F)cc2)C(=NCC2CC2)NC1c1cccc(Cl)c1 (configuration not stated)	-3.5	.	.	-0.7	0.1	.
Cc1ccc(-n2[nH]c(C)c(/C=C3/C=Nc4ccccc43)c2=O)cc1C	7.2	14.5*	-7.8	2.4	7.7	.
